Measurements taken from PubChem BioAssay (NCI).
Several values for one entry are separate records, joined by “and”; a condition that tells them apart may be missing. Equal entries are not always repeated. About 79,000 compounds went through this panel and 15% of them were active in at least one assay; those are over-represented in the sample as a whole. The source holds several records for some structures; these can differ, active in one and inactive in another. Activity calls are given as the source filed them. No stated cut-off is given here; in the data, active means growth inhibition above about 70%; inactive means the rest.

Tests used:
[1] = NCI Yeast Anticancer Drug Screen. Data for the rad50 strain (AID 155);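 further: 0% = growth of vehicle-only cultures of the same strain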; settings: S. cerevisiae rad50 strain growth inhibition, stronger effect = higher value
Summary of the method: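 Yeast carrying a defined DNA repair defect were exposed to test compounds, and growth was compared with vehicle-treated controls to give percent inhibition.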

[2] = NCI Yeast Anticancer Drug Screen. Data for the mec2-1 strain (AID 157); settings: S. cerevisiae mec2-1 strain, stronger effect = higher value
Summary of the method: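 Test agents were screened against the mec2-1 yeast strain, with defined DNA repair or cell cycle alteration. Growth was scored as inhibition against vehicle-only controls.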

[3] = NCI Yeast Anticancer Drug Screen. Data for the sgs1 mgt1 strain (AID 161);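 further: 0% = growth of cultures given vehicle only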; settings: S. cerevisiae sgs1 mgt1 strain, stronger effect = higher value
Summary of the method: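 Inhibition of yeast growth, normalised to vehicle-treated controls, is reported for a strain bearing genetic alterations in DNA damage repair.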

[4] = NCI Yeast Anticancer Drug Screen. Data for the cln2 rad14 strain (AID 165);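 further: 0% = growth equal to vehicle treated cultures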; settings: S. cerevisiae cln2 rad14 strain, stronger effect = higher value
Summary of the method: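 Growth of compound-exposed yeast (cln2 rad14 genotype) measured and expressed as inhibition relative to vehicle.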

[5] = NCI Yeast Anticancer Drug Screen. Data for the bub3 strain (AID 167); settings: S. cerevisiae bub3 mutant strain, stronger effect = higher value
Summary of the method: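 Compounds were applied to a genetically altered yeast strain carrying a cell-cycle control defect. Growth inhibition was scored against vehicle-treated controls.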

[6] = NCI Yeast Anticancer Drug Screen. Data for the mlh1 rad18 strain (AID 175); settings: S. cerevisiae mlh1 rad18 strain growth inhibition, stronger effect = higher value
Summary of the method: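 In this whole-cell yeast screen, a strain with altered DNA damage repair is challenged with compound, and its growth is measured against matched vehicle-treated controls.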

[7] = at 5.0 µM (retest, dose inferred, filed as 0.5)
[8] = at 50.0 µM (retest, dose inferred, filed as 5.0)

Measured: growth inhibition

OC(CN1CCCC2CCCCC21)c1cc2ccccc2c2ccccc12 (stereo unspecified)
inactive: [1]; [7] 0% and -2% | [2]; [7] 20% and -4% | [3]; [7] -21% and -6% | [4]; [7] -2% | [5]; [7] 0% and -3% | [6]; [7] 13% and 2%
active: [1]; [8] 97% and 99% | [1]; at 50.0 µM 98.7% and 98.5% | [2]; [8] 80% and 99% | [2]; at 50.0 µM 98.4% | [3]; [8] 98% and 99% | [3]; at 50.0 µM 98.9% and 98% | [4]; [8] 94% and 99% | [4]; at 50.0 µM 99% and 98.2% | [5]; [8] 91% and 99% | [5]; at 50.0 µM 99.2% and 99% | [6]; [8] 99% | [6]; at 50.0 µM 99.2% and 99%

O=c1ccn(C2CC(O)C(COC(c3ccccc3)(c3ccccc3)c3ccccc3)O2)c(=O)[nH]1 (stereo unspecified)
inactive: [1]; [7] 1% and 22% | [1]; at 50.0 µM 49.5% and 40.2% | [2]; [7] 6% and 7% | [3]; [7] -1% | [3]; at 50.0 µM 42.5% and 52.7% | [4]; [7] 8% and 5% | [5]; [7] 7% and 1% | [6]; [7] 13% | [6]; at 50.0 µM 41.9% and 51.7%
active: [1]; [8] 99% | [2]; [8] 100% and 99% | [4]; [8] 99% | [5]; [8] 99% and 98% | [6]; [8] 99% and 98%
100% (active) and 54% (inactive): [3]; [8]
99.5% (active) and 16.2% (inactive): [5]; at 50.0 µM
97.7% (active) and 56% (inactive): [4]; at 50.0 µM
98% (active) and 53% (inactive): [2]; at 50.0 µM

OCC1OC(n2cnc3c(=S)nc[nH]c32)C(O)C1O (stereo unspecified)
inactive: [1]; [7] -3% | [1]; [8] -13% | [1]; at 50.0 µM -0.9% and -2.3% | [2]; [7] -14% | [2]; [8] -14% | [2]; at 50.0 µM 8.35% and -13.8% | [3]; [7] 0% | [3]; [8] 5% | [3]; at 50.0 µM 6.65% and -21.8% | [4]; [7] 20% | [4]; [8] -7% | [4]; at 50.0 µM 24.9% and -27% | [5]; [7] 0% | [5]; [8] -3% | [5]; at 50.0 µM 14.9% and -16.9% | [6]; [7] -13% | [6]; [8] -14% | [6]; at 50.0 µM 3.2% and -1.15%

c1ccc(CSC(SCc2ccccc2)(c2ccccc2)c2ccccc2)cc1
active: [1]; [8] 88% | [2]; [8] 93% | [3]; [8] 90% | [4]; [8] 87% | [5]; [8] 83% | [6]; [8] 92%
13.7% (inactive) and 81.3% (active): [6]; at 50.0 µM
inactive: [1]; [7] 30% | [2]; [7] 13% | [2]; at 50.0 µM 5.7% and 63.5% | [3]; [7] 2% | [4]; [7] 11% | [4]; at 50.0 µM 18.2% and 65.3% | [5]; [7] -16% | [6]; [7] 22%
15.4% (inactive) and 74.8% (active): [5]; at 50.0 µM
14.4% (inactive) and 72% (active): [1]; at 50.0 µM
14.8% (inactive) and 76.8% (active): [3]; at 50.0 µM

Fc1ccc2nc3ccccc3nc2c1
active: [1]; at 50.0 µM 77.5% | [6]; at 50.0 µM 76.3%
inactive: [1]; [7] 3% | [1]; [8] 40% | [2]; [7] 5% | [2]; [8] 27% | [2]; at 50.0 µM 49.2% | [3]; [7] 0% | [3]; [8] 10% | [3]; at 50.0 µM 22.6% | [4]; [7] -6% | [4]; [8] 10% | [4]; at 50.0 µM 29.5% | [5]; [7] 5% | [5]; [8] 24% | [5]; at 50.0 µM 42.5% | [6]; [7] 2% | [6]; [8] 27%

COC(=O)C1C(O)C(C)C(O)C(C)C=C(C)C2=C3C(=C(C)C(=O)c4c(O)c(c(C)c(OC(C)=O)c43)NC(=O)C(C)=C/C=C\C(C)C(O)C(C)C1O)OCO2 (stereo unspecified)
inactive: [1]; [7] -11% | [1]; [8] -37% | [1]; at 50.0 µM 53.1% and 5.45% | [2]; [7] -14% | [2]; [8] -42% | [2]; at 50.0 µM 22.1% and -8.55% | [3]; [7] -11% | [4]; [7] -10% | [4]; [8] 10% | [4]; at 50.0 µM 28.6% and 3% | [5]; [7] -31% | [5]; [8] -27% | [5]; at 50.0 µM 37.9% and 8.2% | [6]; [7] -36% | [6]; [8] -3% | [6]; at 50.0 µM 17.6% and 8.65%
active: [3]; [8] 89%
90.2% (active) and -9.2% (inactive): [3]; at 50.0 µM

Fc1ccc(NC(=S)SCc2ccc3c(c2)OCO3)cc1
inactive: [1]; [7] 3% | [2]; [7] 1% | [3]; [7] 3% | [4]; [7] -13% | [5]; [7] -8% | [6]; [7] -4%
active: [1]; [8] 98% | [1]; at 50.0 µM 99% | [2]; [8] 99% | [2]; at 50.0 µM 98.5% | [3]; [8] 99% | [3]; at 50.0 µM 99.5% | [4]; [8] 95% | [4]; at 50.0 µM 98.5% | [5]; [8] 97% | [5]; at 50.0 µM 98.9% | [6]; [8] 95% | [6]; at 50.0 µM 99.3%
